Source: PubChem BioAssay (NCI)
This is part of a sample that, as a whole, favours compounds with a hit. Of some 83,000 tested, about 20% had one in any assay.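 Each cell line was grown in a 96-well plate and treated with one concentration of compound for 48 hours. Values below 10 were considered active.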 Active and inactive are the calls of the source.

Legend:
Test in all cases: NCI-60 one-dose screen, 48 h (100 = growth as untreated, 0 = no growth, -100 = all killed)
Details in all cases: 10 µM unless noted
NCI-H23 lung = system: NCI-H23 lung
NCI-H226 lung = system: NCI-H226 lung
NCI-H322M lung = system: NCI-H322M lung
HOP-62 NSCLC = system: HOP-62 NSCLC
NCI-H460 lung = system: NCI-H460 lung
HOP-92 NSCLC = system: HOP-92 NSCLC
NCI-H522 lung = system: NCI-H522 lung
A549/ATCC NSCLC = system: A549/ATCC NSCLC
786-0 renal = system: 786-0 renal
COLO 205 colon = system: COLO 205 colon

Measured: growth

O=C(CCCn1c2c(sc3ccccc32)c(=O)n2nnc(-c3ccccc3)c12)NCCc1cnc[nH]1
active: NCI-H322M lung -34.1% | HOP-62 NSCLC -7.01% | NCI-H460 lung -93.2% | HOP-92 NSCLC -75.7% | NCI-H522 lung -95.8% | A549/ATCC NSCLC -75.3% | 786-0 renal -85.2% | COLO 205 colon -3.8%
inactive: NCI-H23 lung 23.4% | NCI-H226 lung 98.5%

CC(C)C[C@H](NC(=O)[C@@H](Cc1ccccc1)n1ccc(Nc2ccccc2)cc1=O)B(O)O
inactive: NCI-H322M lung 43.5% | A549/ATCC NSCLC 17% | 786-0 renal 17.2% | COLO 205 colon 13.8%
active: NCI-H23 lung 6.41% | NCI-H226 lung -72% | HOP-62 NSCLC -21.6% | NCI-H460 lung 8.89% | HOP-92 NSCLC -31.4% | NCI-H522 lung -53.7%

COc1ccc(/C=C/C(=O)c2cccc(B(O)O)c2)cc1O
inactive: NCI-H23 lung 61.9% | NCI-H226 lung 91.5% | NCI-H322M lung 64% | HOP-62 NSCLC 40.5% | NCI-H460 lung 13.8% | HOP-92 NSCLC 41.4% | NCI-H522 lung 43.9% | A549/ATCC NSCLC 41.7% | 786-0 renal 59.1% | COLO 205 colon 98.3%

CCCCC[C@@H]1Cc2cc(O)c(C(=O)O)c3c2[C@H](C[C@@]2(CCCO2)O3)O1
inactive: NCI-H23 lung 103% | NCI-H226 lung 110% | NCI-H322M lung 121% | HOP-62 NSCLC 93.6% | NCI-H460 lung 121% | NCI-H522 lung 89.7% | A549/ATCC NSCLC 105% | 786-0 renal 103% | COLO 205 colon 112%
active: HOP-92 NSCLC 4.89%

O=c1oc2c([nH]c3ccc4ccccc4c32)c2ccccc12
inactive: NCI-H23 lung 93.6% | NCI-H226 lung 104% | NCI-H322M lung 101% | HOP-62 NSCLC 103% | NCI-H460 lung 112% | HOP-92 NSCLC 90.2% | NCI-H522 lung 102% | A549/ATCC NSCLC 134% | 786-0 renal 102% | COLO 205 colon 108%

O=[N+]([O-])c1ccc(S(=O)(=O)N2CCN(c3ccnc4cc(Cl)ccc34)CC2)c([N+](=O)[O-])c1
inactive: NCI-H23 lung 97.2% | NCI-H226 lung 83.7% | NCI-H322M lung 107% | HOP-62 NSCLC 96.4% | NCI-H460 lung 99.2% | HOP-92 NSCLC 82.1% | NCI-H522 lung 46.1% | A549/ATCC NSCLC 99.2% | 786-0 renal 80.8% | COLO 205 colon 91.4%

COc1ccc(OC)c(/C=C2\Oc3cc(OCCN4CCCC4)ccc3C2=O)c1
inactive: NCI-H23 lung 87.7% | NCI-H226 lung 104% | NCI-H322M lung 97.4% | HOP-62 NSCLC 87.2% | NCI-H460 lung 99.1% | HOP-92 NSCLC 92.3% | NCI-H522 lung 103% | A549/ATCC NSCLC 103% | 786-0 renal 93.9% | COLO 205 colon 97.9%

CCn1cc(C2NC(=O)c3cc(F)ccc3N2)c2cccc(Cl)c21 (stereo not drawn)
inactive: NCI-H23 lung 30.8% | NCI-H226 lung 49.5% | NCI-H322M lung 45.5% | HOP-62 NSCLC 28.5% | HOP-92 NSCLC 72% | 786-0 renal 42.3%
active: NCI-H460 lung 6.22% | NCI-H522 lung -22.1% | A549/ATCC NSCLC 3.82% | COLO 205 colon -11.5%

CCN1C(=O)N(CC)C2Nn3c(s/c(=C4\C(=O)N(C5CCCC5)c5ccccc54)c3=O)=NC21 (stereo not drawn)
inactive: NCI-H23 lung 53.9% | NCI-H226 lung 91.8% | NCI-H322M lung 94.8% | HOP-62 NSCLC 50% | NCI-H460 lung 43.9% | HOP-92 NSCLC 67.4% | NCI-H522 lung 28% | A549/ATCC NSCLC 54.4% | 786-0 renal 63.6% | COLO 205 colon 26.2%

c1ccc2nc(-c3ccc4ccccc4n3)ccc2c1
inactive: NCI-H23 lung 88.5% | NCI-H226 lung 85.9% | NCI-H322M lung 95.8% | HOP-62 NSCLC 82.8% | NCI-H460 lung 103% | HOP-92 NSCLC 83% | NCI-H522 lung 70% | A549/ATCC NSCLC 102% | COLO 205 colon 106%

COc1ccc(Cl)cc1NC(N)=S
inactive: NCI-H23 lung 94.6% | NCI-H226 lung 107% | NCI-H322M lung 108% | HOP-62 NSCLC 110% | NCI-H460 lung 109% | HOP-92 NSCLC 92.2% | NCI-H522 lung 80.7% | A549/ATCC NSCLC 103% | 786-0 renal 102% | COLO 205 colon 127%

N#Cc1c(NC(=O)c2ccc([N+](=O)[O-])o2)[n+]([O-])c2cc(F)c(F)cc2[n+]1[O-]
inactive: NCI-H23 lung 99% | NCI-H226 lung 108% | NCI-H322M lung 119% | HOP-62 NSCLC 123% | NCI-H460 lung 110% | HOP-92 NSCLC 96.6% | NCI-H522 lung 101% | A549/ATCC NSCLC 116% | 786-0 renal 110% | COLO 205 colon 132%

CCN(CC)CCC(=O)c1cccc2ccccc12
inactive: NCI-H23 lung 95.3% | NCI-H226 lung 104% | NCI-H322M lung 103% | HOP-62 NSCLC 112% | NCI-H460 lung 110% | HOP-92 NSCLC 99.4% | A549/ATCC NSCLC 98.6% | 786-0 renal 102% | COLO 205 colon 124%
active: NCI-H522 lung 9.95%

CCCC1OC(c2ccc(C(C)C)cc2)OCC1CC (stereo not drawn)
inactive: NCI-H23 lung 98.8% | NCI-H226 lung 100% | NCI-H322M lung 98% | HOP-62 NSCLC 74% | NCI-H460 lung 123% | HOP-92 NSCLC 101% | NCI-H522 lung 87.2% | A549/ATCC NSCLC 75.8% | COLO 205 colon 99.6%

COc1cc(NC(=O)CCl)ccc(=O)c1
inactive: NCI-H23 lung 53.7% | NCI-H226 lung 122% | NCI-H322M lung 86.4% | HOP-62 NSCLC 113% | NCI-H460 lung 77.4% | HOP-92 NSCLC 79% | NCI-H522 lung 17.2% | A549/ATCC NSCLC 84.5% | 786-0 renal 106% | COLO 205 colon 82.6%

N#Cc1ccc(NC(=O)c2ccc3cccnc3c2O)cc1
active: NCI-H460 lung 4.71%
inactive: NCI-H23 lung 43.7% | NCI-H226 lung 45.2% | NCI-H322M lung 27.7% | HOP-62 NSCLC 14.6% | HOP-92 NSCLC 71.4% | NCI-H522 lung 18.6% | A549/ATCC NSCLC 15.1% | 786-0 renal 10.2% | COLO 205 colon 11.2%

NC(=O)c1c(NC(=O)c2ccc3c(c2)OCO3)sc2c1CCC(=O)C2
active: NCI-H23 lung -12.6% | NCI-H226 lung -5.74% | NCI-H460 lung 3.04% | HOP-92 NSCLC -21% | NCI-H522 lung -58.9% | A549/ATCC NSCLC -9.76% | COLO 205 colon -42.2%
inactive: NCI-H322M lung 14.8% | HOP-62 NSCLC 14.9% | 786-0 renal 12.2%

O=C(/C=C/CN1CCOCC1)Nc1cc2c(Nc3ccc(F)c(Cl)c3F)ncnc2cc1OCCOC(F)F
inactive: NCI-H23 lung 69.2% | NCI-H226 lung 70% | HOP-62 NSCLC 51.2% | NCI-H460 lung 49.4% | A549/ATCC NSCLC 40.5% | 786-0 renal 38.9% | COLO 205 colon 71.9%
active: NCI-H322M lung 8.76% | HOP-92 NSCLC -8.94% | NCI-H522 lung 8.53%

OCc1c(-c2ccccc2)nc2sccn12
inactive: NCI-H23 lung 81.9% | NCI-H226 lung 106% | NCI-H322M lung 105% | HOP-62 NSCLC 95.5% | NCI-H460 lung 106% | NCI-H522 lung 105% | A549/ATCC NSCLC 101% | 786-0 renal 101% | COLO 205 colon 110%
active: HOP-92 NSCLC -8.39%

Cc1cc(C)c2c(=O)[nH]c(SCC(=O)Nc3cccc(S(=O)(=O)N(C)C)c3)nc2n1
inactive: NCI-H23 lung 104% | NCI-H226 lung 91.9% | NCI-H322M lung 122% | HOP-62 NSCLC 97.8% | NCI-H460 lung 107% | HOP-92 NSCLC 88.3% | NCI-H522 lung 96.3% | A549/ATCC NSCLC 95% | 786-0 renal 93.2% | COLO 205 colon 90.9%

CC(=O)OCC1OC(OCC2OC(OC(C)=O)C(OC(C)=O)C(OC(C)=O)C2OC(C)=O)C(OC(C)=O)C(OC(C)=O)C1OC(C)=O (stereo not drawn)
inactive: NCI-H23 lung 103% | NCI-H226 lung 83.1% | NCI-H322M lung 101% | HOP-62 NSCLC 97.5% | NCI-H460 lung 104% | HOP-92 NSCLC 91.7% | NCI-H522 lung 104% | A549/ATCC NSCLC 94.4% | 786-0 renal 103% | COLO 205 colon 107%

ClC1=C(Cl)C(Cl)=C(Cl)C1=Cc1ccc(Cl)cc1Cl
active: NCI-H23 lung -53.5% | NCI-H226 lung -33.9% | NCI-H460 lung -16.3% | HOP-92 NSCLC -81% | NCI-H522 lung -22.8% | A549/ATCC NSCLC -38.4% | 786-0 renal -40.3% | COLO 205 colon -34.1%
inactive: NCI-H322M lung 11.3% | HOP-62 NSCLC 10.9%

CC(C)(C)c1cc(-c2nc3ccc(N4CCN(CCO)CC4)cc3[nH]2)cc(C(C)(C)C)c1O
inactive: NCI-H23 lung 96.3% | NCI-H226 lung 99% | NCI-H322M lung 82.3% | HOP-62 NSCLC 72.6% | HOP-92 NSCLC 45.2% | NCI-H522 lung 74% | A549/ATCC NSCLC 43.1% | 786-0 renal 52%
active: NCI-H460 lung 4.48% | COLO 205 colon -57.2%

COc1ccc(C2NC3=C(CCCC3)C(C#N)(C#N)C2(C#N)C#N)cc1 (stereo not drawn)
inactive: NCI-H23 lung 91.4% | NCI-H226 lung 97% | NCI-H322M lung 109% | HOP-62 NSCLC 94.6% | NCI-H460 lung 97.6% | HOP-92 NSCLC 103% | NCI-H522 lung 23.8% | A549/ATCC NSCLC 106% | 786-0 renal 88.1% | COLO 205 colon 11.8%

CC/C=C\C/C=C\C[C@H](O)C/C=C1/C(=O)C=C[C@H]1C/C=C\CCC(=O)OC
inactive: NCI-H23 lung 54.3% [8.25 µM] | NCI-H226 lung 69.9% [8.25 µM] | NCI-H322M lung 90.2% [8.25 µM] | HOP-62 NSCLC 37.6% [8.25 µM] | NCI-H460 lung 90.2% [8.25 µM] | HOP-92 NSCLC 58.6% [8.25 µM] | A549/ATCC NSCLC 53.4% [8.25 µM] | 786-0 renal 44.7% [8.25 µM]
active: NCI-H522 lung -30.8% [8.25 µM] | COLO 205 colon 0.861% [8.25 µM]

COc1cc2nc(Cl)nc(NCCO)c2cc1OC
inactive: NCI-H23 lung 108% | NCI-H226 lung 98.2% | NCI-H322M lung 105% | HOP-62 NSCLC 114% | NCI-H460 lung 95.7% | HOP-92 NSCLC 95.6% | NCI-H522 lung 100% | A549/ATCC NSCLC 97.7% | 786-0 renal 111% | COLO 205 colon 125%

CN(C)c1ccc(C2CC(c3ccccc3)=NN2/C=C2\SC(=O)NC2=O)cc1 (stereo not drawn)
inactive: NCI-H23 lung 88.7% | NCI-H226 lung 90.4% | NCI-H322M lung 87.4% | HOP-62 NSCLC 94.5% | NCI-H460 lung 67.2% | HOP-92 NSCLC 91.5% | NCI-H522 lung 90% | A549/ATCC NSCLC 70.1% | 786-0 renal 90.5% | COLO 205 colon 110%
